Assay results reported in PubChem BioAssay AID1851 (National Center for Advancing Translational Sciences (NCATS), 2009).
The whole screen tested about 16,000 compounds, of which about 2,600 (16%) were called active. Not shown: some 20% with an inconclusive outcome. Calls follow the shape of the dose curve; as a rule, active = well fitted curve in the direction sought with a large enough effect; inconclusive = small, poorly fitted or top-dose-only effect, or effect the other way; inactive = no such curve, though single readings can be large or run the other way. These entries were drawn from the full list.

Each compound was assayed against Cytochrome P450 2D6 (Homo sapiens) (UniProt P10635) (assay: Cytochrome panel assay with activity outcomes). Settings: recombinant CYP, pro-luciferin dealkylation, luminescence, p450-cyp2d6; series mostly up to 57.1 µM.
Chain of Cytochrome P450 2D6 (Homo sapiens) (P10635 whole entry, looked up): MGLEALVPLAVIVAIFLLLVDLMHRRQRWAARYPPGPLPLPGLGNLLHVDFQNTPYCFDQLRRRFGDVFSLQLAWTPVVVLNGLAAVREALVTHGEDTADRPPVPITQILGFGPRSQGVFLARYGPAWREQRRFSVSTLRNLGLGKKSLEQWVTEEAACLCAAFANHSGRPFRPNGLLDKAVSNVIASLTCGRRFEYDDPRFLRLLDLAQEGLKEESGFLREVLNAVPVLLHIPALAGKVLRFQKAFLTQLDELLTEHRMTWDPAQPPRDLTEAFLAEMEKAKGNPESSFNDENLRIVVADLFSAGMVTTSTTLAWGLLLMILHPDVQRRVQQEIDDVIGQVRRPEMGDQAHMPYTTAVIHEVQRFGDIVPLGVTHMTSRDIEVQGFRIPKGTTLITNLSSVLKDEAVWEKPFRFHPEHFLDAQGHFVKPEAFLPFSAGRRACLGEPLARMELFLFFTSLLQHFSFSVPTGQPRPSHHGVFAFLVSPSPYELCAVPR
% is scaled to controls: 0 for no effect and ±100 for the full control effect.

Structure (SMILES)	AC50	activity, negative = inhibition
CCCCCN1CC(O)=C(c2nc(-c3ccc(Cl)cc3)cs2)C1=N	inactive	
Cc1nc(-n2[nH]c3c(c2=O)CCCC3)[nH]c(=O)c1Cc1ccccc1	inactive	
CCN1C(=O)[C@H]2[C@H]3[C@H](O)[C@H](O)C/C(=N/NC(=O)OCc4ccccc4)[C@@H]3CC[C@@H]2C1=O		10.8% [at 11.4 µM] (inactive)
COc1ccc(C=Nc2c(O)ccc3ccccc23)cc1OC		-7.34% [at 11.4 µM] (inactive)
O[C@H](CNc1ccccn1)c1ccccc1	1.58 µM (active)	
Cc1ccc(N2CC(C(=O)Nc3cc(C)on3)CC2=O)cc1 (centres undefined)	inactive	
N#CCCn1c(=O)cnc2cnc(N3CCNCC3)nc21	inactive	
C=CCSc1ccsc1C(=O)O	inactive	
N#C/C(=N\O)c1nc(-c2ccccc2)cs1	inactive	
CCNc1ncc2nc(-c3ccc(OC)cc3)c(=O)n(CCOC)c2n1	inactive	
CCCNC(=O)OC[C@@H]1O[C@H](CCO/N=C2\c3cc(OC)ccc3O[C@H](c3cccc(OC)c3)[C@H]2O)C=C[C@@H]1Oc1ccc(OC)cc1		-1.45% [at 11.4 µM] (inactive)
COc1ccc(-c2nc3cnc(Nc4cccc(OC)c4)nc3n(Cc3cccs3)c2=O)cc1	inactive	
Cc1noc(C)c1-c1nccc(N(C)C)n1	inactive	
CC(=O)O[C@]1(C(C)=O)CC[C@@H]2[C@@H]3C=C(Cl)C4=CC(=O)[C@H]5C[C@@H]5[C@]4(C)[C@H]3CC[C@]21C	inactive	
O=C1C(=O)c2ccccc2C(O)=C1C1CCC(c2ccc(Cl)cc2)CC1 (centres undefined)		1.9% [at 25.6 µM] (inactive)
C[C@@]1(C(NC(=O)c2cccs2)c2ccc(-c3ccccc3)cc2)C[C@H]1C1CCCCC1 (some centres undefined)	inactive	
C[C@@H](Cc1ccccc1)Nc1ncnc2c1ncn2[C@@H]1O[C@@H](CO)[C@H](O)[C@@H]1O	inactive	
COCCNc1nc(-c2ccccc2Cl)nc2ccccc12	inactive	
C=CCCC(=O)Nc1nc(C)c(-c2csc(Nc3ccc(Cl)cc3)n2)s1	17.8 µM (active)	
CCN1CCN(C(=O)N[C@H](C(=O)N[C@@H]2C(=O)N3C(C(=O)O)=C(CSc4nnnn4C)CS[C@@H]23)c2ccc(O)cc2)C(=O)C1=O	inactive	
Cc1ccccc1Cn1nc(C)c(NC(=O)c2sc3ccccc3c2Cl)c1C	inactive	
Cn1cccc1C(=O)N1CCC2(CCCN(Cc3ccncc3)C2)CC1	7.94 µM (active)	
Clc1ccccc1NN(Cc1ccccn1)c1ccccc1Cl		-11.2% [at 11.4 µM] (inactive)
CN1C(=O)CC[C@@H]1c1cccnc1	inactive	
CC(C)CC1NC(=S)N(C2CCCCC2)C1=O (centres undefined)	inactive	
Clc1ccccc1-c1nc(N/N=C/c2cccnc2)c2ccccc2n1	inactive	

Structure (SMILES)	AC50	activity, negative = inhibition
c1ccc2sc(SCN(C3CCCCC3)C3CCCCC3)nc2c1	1.58 µM (active)	
CS(=O)(=O)Nc1cccc(-c2nc(NCCN3CCOCC3)c3ccccc3n2)c1	inactive	
Cc1ccc(-c2csc(N/N=C/c3ccco3)n2)cc1	inactive	
CSc1nc(-c2ccc(C)cc2)nc(C(Cl)Cl)n1	inactive	
CCCCn1c(SCC(=O)N2CCCC2)nc2c1c(=O)n(C)c(=O)n2C	inactive	
CCOC(=O)C1(S(=O)(=O)c2ccccc2)CCN(Cc2ccccc2)CC1	2 µM (active)	
C[C@@H]1O[C@H](O[C@@H]2[C@@H](Oc3cc(O)c4c(c3)O[C@H](c3ccc(O)cc3)CC4=O)O[C@@H](CO)[C@@H](O)[C@H]2O)[C@@H](O)[C@H](O)[C@@H]1O	inactive	
C[C@@H]1CCC[C@H](C)N1	inactive	
CCCOc1ccc(C(=O)NNC(=S)NC(=O)CC)cc1	inactive	
Cc1ccc(S(=O)(=O)N[C@H](C(=O)N2CCC(C(=O)NCC(=O)O)CC2)C(C)C)cc1	inactive	
N[C@H](C(=O)O)C1[C@H](C(=O)O)[C@H]1C(=O)O (some centres undefined)	7.94 µM (active)	
C[C@@H](CCCCC(=O)Nc1ccc(C(F)(F)F)cc1)NCCc1cnc[nH]1	5.01 µM (active)	
COC(Cc1nnc(SC)n1-c1ccc(Cl)cc1)OC	inactive	
COc1cccc(-c2nccc(NCc3cccs3)n2)c1	0.316 µM (active)	
COc1ccc(C(=O)NNC(=O)CSc2nnc(COc3ccc4ccccc4c3)n2C)cc1	inactive	
CC(=O)NNC(=O)N1Cc2ccccc2Oc2ccc(Cl)cc21	6.31 µM (active)	
CCC1C(=O)N=C(SCC(=O)Nc2ccc(C(=O)OC)cc2)NC1=O (centres undefined)	inactive	
Cc1ccccc1NC1=C(C(=O)c2ccccc2)N(C)S(=O)(=O)c2ccccc21	inactive	
Cc1ccccc1-c1ccc2ncnc(NC3CC3)c2c1	7.94 µM (active)	
CNc1oc(C)nc1S(=O)(=O)c1ccc(C)cc1	inactive	
N[C@H](CCCP(=O)(O)O)C(=O)O	inactive	
COc1ccc2cc(C(=O)Nc3ccc(F)cc3)sc(=O)c2c1OC	inactive	
CCn1c(CCNC(=O)c2ccccc2Cl)n[nH]c1=S	inactive	
CCOC(=O)[C@]1(CC(=O)O)CCCC1=O		-6.09% [at 11.4 µM] (inactive)
CC(C)(C)NC(=S)Nc1ccc(Nc2ccccc2)cc1	14.1 µM (active)	
O=S(=O)(c1ccccc1)c1cnn2c(C(F)(F)F)cc(-c3ccc(F)cc3)nc12	inactive	

Structure (SMILES)	AC50	activity, negative = inhibition
Cc1ccc(C2/C(=C(/O)c3ccc(Cl)cc3)C(=O)C(=O)N2CC2CCCO2)o1 (centres undefined)	inactive	
O=C(COC(=O)c1cccnc1)c1ccc(Cl)c(Cl)c1	2.51 µM (active)	
Cc1ccc(S(=O)(=O)Nc2ccccc2C=O)cc1		-1.56% [at 11.4 µM] (inactive)
CC(C)CN(CC#N)CC(C)C		1.21% [at 11.4 µM] (inactive)
Cc1nnc(SCC2=C(C(=O)O)N3C(=O)[C@@H](NC(=O)Cn4cnnn4)[C@@H]3SC2)s1	inactive	
Cc1ccc(Cn2cccc(NC(=O)NC3CCCCC3)c2=O)cc1	inactive	
C[C@@]1(C(NC(=O)Cc2ccccc2)c2ccc(-c3ccccc3)cc2)C[C@H]1C1CCCCC1 (some centres undefined)	inactive	
N/N=C1/c2ccccc2N[C@H]1OC(=O)Nc1ccccc1	3.16 µM (active)	
COc1cccc(C2=NOC(C(=O)NCc3ccccc3)C2)c1 (centres undefined)	12.6 µM (active)	
O=C1CC(=Nc2ccccc2)NN1c1ccccc1	inactive	
CCOC(=O)N1CCN(C(=O)CNS(=O)(=O)c2cccs2)CC1	inactive	
Cc1cccc(NC(=S)NC(=O)c2cc(-c3ccccc3)nc3ccccc23)c1	inactive	
C/C(=N/S(=O)(=O)c1ccc(Cl)c(Cl)c1)OCC(C)(C)C		8.65% [at 11.4 µM] (inactive)
CS(=O)(=O)Nc1cccc(-c2nc(NCc3ccccc3)c3ccccc3n2)c1	20 µM (active)	
COc1cc(-c2ccc(N=Nc3ccc4c(S(=O)(=O)O)cc(S(=O)(=O)O)c(N)c4c3O)c(OC)c2)ccc1N=Nc1ccc2c(S(=O)(=O)O)cc(S(=O)(=O)O)c(N)c2c1O	inactive	
CC(=O)Nc1ccc(NC(=O)CSc2nnc(-c3ccccc3)n2Cc2ccc3c(c2)OCO3)cc1	12.6 µM (active)	
Cc1ccsc1/C=N/Nc1nc(Cl)c(Cl)cc1Cl	inactive	
CCOC(=O)C1CCCN(C(=O)CCn2nc(-c3ccccc3)ccc2=O)C1 (centres undefined)	inactive	
COc1cccc(-c2ccc3ncnc(NCc4cccs4)c3c2)c1	10 µM (active)	
O=C(COc1cccc2ccccc12)NNC(=O)c1cccs1	inactive	
CCn1c2ccccc2c2cnc(N=CN(C)C)c(C#N)c21	1.41 µM (active)	
O=C(NCc1ccccc1Cl)c1cnccn1	inactive	
CCN(CC)c1ccc2cc(C(C)=O)c(=O)oc2c1	inactive	
CC(C)C(O)(C#CCN1CCCC1)c1ccccc1 (centres undefined)	14.1 µM (active)	
CCCn1c(=O)c2[nH]c(-c3ccccc3)nc2n(CCC)c1=O	inactive	
Cn1cc(C(=O)OCC2CCN(CCNS(C)(=O)=O)CC2)c2ccccc21	inactive	

Structure (SMILES)	AC50	activity, negative = inhibition
CCOC(=O)CSCC(NC(=O)OC(C)(C)C)C(=O)OCC (centres undefined)	inactive	
CCC(=O)N1CCn2c1nc1ccccc12	inactive	
C[C@@H]1CCC[C@H](C)N1NC(=O)c1ccc(Cl)c(S(N)(=O)=O)c1	inactive	
O=c1c(-c2ccccc2)nc2cnc(N3CCNCC3)nc2n1Cc1ccc(F)cc1	inactive	
CCCC1C(=O)N(c2ccccc2)C1c1ccccc1 (centres undefined)	inactive	
O=C(Nc1ccccc1)N1CCOCC1	inactive	
COc1cc(C2C(C(=O)c3cccs3)=C(O)C(=O)N2Cc2ccco2)cc(OC)c1OC (centres undefined)	inactive	
O=C(c1ccco1)N1CCC2(CCCN(c3ccccc3)C2)CC1	inactive	
CO[C@H]1COC(=O)C/C=C\[C@H](C)[C@@H](OC)COC(=O)[C@H](Cc2ccccc2)NC(=O)C/C=C\[C@@H]1C		-13.7% [at 11.4 µM] (inactive)
O=C(CC(NS(=O)(=O)c1ccc(Cl)cc1)c1ccco1)NCc1ccco1 (centres undefined)	5.62 µM (active)	
CN(Cc1ccco1)c1cc(-c2ccoc2)ncn1	inactive	
CC(=O)c1cccc(NC(=O)CCC2CCCC2)c1	inactive	
CCN(C(=O)Cn1c(=O)oc2ccccc21)c1cccc(C(F)(F)F)c1	inactive	
Cc1nc(-c2c(C(F)(F)F)noc2-c2ccc(O)cc2O)cs1	inactive	
COc1ccc(NC(=O)N2CCCC3(CCN(C(=O)c4csnn4)CC3)C2)cc1	inactive	
CCc1ccc(NC(=O)C2CCN(S(=O)(=O)c3c(C)[nH]c(=O)[nH]c3=O)CC2)cc1	inactive	
C/C(=N\NC(N)=O)c1ccc(Cl)cc1	inactive	
C=C(NC(=O)C(=C)NC(=O)c1csc(C2=N[C@@H]3c4csc(n4)[C@@H]4NC(=O)c5csc(n5)[C@@H]([C@](C)(O)[C@H](C)O)NC(=O)[C@@H]5CSC(=N5)/C(=C/C)NC(=O)[C@@H]([C@H](C)O)NC(=O)c5csc(n5)[C@]3(CC2)NC(=O)[C@@H](C)NC(=O)C(=C)NC(=O)[C@@H](C)NC(=O)[C@@H]([C@@H](C)CC)N[C@H]2C=Cc3c([C@H](C)O)cc(nc3[C@@H]2O)C(=O)O[C@H]4C)n1)C(N)=O	inactive	
COC(=O)CSC(C(=O)Nc1ccc(C)c(C)c1)c1ccccc1 (centres undefined)	inactive	
COc1ccc(-c2cn3c(C)c(C(=O)NCCN4CCOCC4)sc3n2)cc1	inactive	
CN(C(=O)c1cnc(N2CCN(c3ncccn3)CC2)c2ccccc12)c1ccc(Cl)cc1	12.6 µM (active)	
O=C(O)Cn1c(-c2ccccc2)nc2ccccc21	inactive	
NCCSCc1ccccc1Cl	3.16 µM (active)	
Cn1c(=O)c(-c2ccc(Cl)cc2)nc2cnc(OCc3ccccc3)nc21	inactive	
COc1ccc(-c2nc3cnc(N4CCOCC4)nc3n(CCc3ccccc3)c2=O)cc1	inactive	
CCOc1ccc(C(=O)CCC(=O)O)cc1	inactive	
